# Assay results published in PubChem BioAssay (NCI).
# About 79,000 compounds went through this panel and 15% of them were active in at least one assay; those are over-represented in the sample as a whole. Unmarked numbers belong to inactive results. Activity calls are given as the source filed them. Rule as the data show it: active = growth inhibition above about 70%; inactive = the rest.
# Columns and labels:
# [1] = NCI Yeast Anticancer Drug Screen. Data for the rad50 strain (AID 155);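 also: 0% = growth of vehicle-only cultures of the same strain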; conditions: S. cerevisiae rad50 strain growth inhibition; at 50.0 µM; stronger effect = higher value
# How it was run: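 Inhibition values express reduced yeast growth in compound-treated cultures relative to vehicle-treated controls.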
# [2] = NCI Yeast Anticancer Drug Screen. Data for the mec2-1 strain (AID 157); conditions: S. cerevisiae mec2-1 strain, at 50.0 µM, stronger effect = higher value
# How it was run: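 Readout is yeast growth inhibition, normalised to vehicle-treated controls, in the mec2-1 strain exposed to compound.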
# [3] = NCI Yeast Anticancer Drug Screen. Data for the sgs1 mgt1 strain (AID 161);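 also: 0% = growth of cultures given vehicle only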; conditions: S. cerevisiae sgs1 mgt1 strain, at 50.0 µM, stronger effect = higher value
# How it was run: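 This yeast growth screen uses a strain with defined DNA-repair lesions; compound-treated growth is compared with vehicle-treated growth.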
# [4] = NCI Yeast Anticancer Drug Screen. Data for the cln2 rad14 strain (AID 165);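 also: 0% = growth equal to vehicle treated cultures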; conditions: S. cerevisiae cln2 rad14 strain, at 50.0 µM, stronger effect = higher value
# How it was run: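 Relative to vehicle controls, growth inhibition of compound-treated cln2 rad14 yeast was recorded.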
# [5] = NCI Yeast Anticancer Drug Screen. Data for the bub3 strain (AID 167); conditions: S. cerevisiae bub3 mutant strain, at 50.0 µM, stronger effect = higher value
# How it was run: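 Steps: expose the mutant yeast strain to compound; grow alongside vehicle-treated cultures; measure growth; express inhibition against the vehicle cultures.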
# [6] = NCI Yeast Anticancer Drug Screen. Data for the mlh1 rad18 strain (AID 175); conditions: S. cerevisiae mlh1 rad18 strain growth inhibition; at 50.0 µM; stronger effect = higher value
# How it was run: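 Test agents were incubated with a yeast strain of defined genotype (DNA damage repair defect). Inhibition of growth was derived by comparison with vehicle-exposed cultures.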
SMILES,growth inhibition [1],growth inhibition [2] [%],growth inhibition [3] [%],growth inhibition [4] [%],growth inhibition [5] [%],growth inhibition [6] [%]
COc1cc(-c2cc(=O)c3c(O)c(OC)c(OC)cc3o2)ccc1O,-34.3%,-40.2,-28.5,-22.1,-36.6,-41.5
NCCc1c(-c2cccnc2)[nH]c2ccccc12,-14.5%,-9.1,-2.75,-25.4,7.6,1.1
COc1cc(-c2c(C)oc(C)c2C(C)=O)ccc1OCc1ccccc1,9.6%,-1.95,-9.1,11.8,14.8,14.4
C1=C(c2ccccc2)CCCC1,17.1%,3.55,4.2,14.4,-9.4,4.45
Clc1cc(Cl)nc(Nc2ccc3c(c2)CCC3)n1,23.9%,10.2,-1.15,-4.2,3.9,39.5
Clc1ccc2sc(-c3ccccc3)nc2c1,-22.8%,-18.4,-4.45,-23.1,7.45,-3.6
O=C(C[n+]1cc(Br)cc(Br)c1)c1ccc2ccccc2c1,27.2%,3.45,7.7,11.8,20.2,43.6
Clc1ccccc1-c1nc(-c2ccncc2)no1,23.3%,-14.9,-25,34.1,57.6,34
CC(C)(C)C(=O)Nc1c(Cl)c(C2CC2)nn1-c1ccccc1,7.55%,-0.55,24.7,11.3,22.4,19.4
O=[N+]([O-])c1cccc2ccc(N/N=C/c3ccccc3O)nc12,18.8%,-4.05,42.2,1.85,7.25,19.8
CC(C)CCOC(=O)c1ccc(C(C)C)cc1,7.65%,9.85,-0.35,-17.7,46.6,5.3
S=c1[nH]ncn2nc3ccccc3c12,0.15%,2.5,-2.25,-45.5,-3.85,1.7
CCCCC/C(C)=N\NC(N)=S,15.6%,-6.15,-15.9,1.85,19.8,-2.5
O=C1NC(=O)C(c2ccc(C(=O)O)cc2)N1 (stereo unspecified),-12.8%,-10,0.05,8.45,-5.5,-2.25
N#CC1c2ccccc2C=CN1C(=O)c1ccccc1 (stereo unspecified),-15.9%,-15.9,12.5,-18.9,-8.95,-24.4
O=C(CC(C(=O)c1cccs1)c1ccsc1)c1ccc(Cl)s1 (stereo unspecified),-5.35%,-15,-11.1,4.2,-2.2,-5.05
Nc1nc(N)c2cc(S(=O)(=O)c3ccccc3)ccc2n1,26.1%,8.7,-8.9,-4.55,-26.1,-40.5
CC(C)(C)OC(=O)CC1(O)CCCCC1,4.15%,-5.9,-6.05,4.75,4,8.05
O=C(O)CSc1ccc2c3c(cccc13)C(=O)c1ccccc1-2,-9.9%,27.4,7.95,26,56.8,3.1
Cc1cc(C)cc(C(C)C)c1,-15.4%,-4.35,-22.9,5.95,-11.6,-6.95
Cc1ccccc1NC(=O)CC(=O)N1N=C(N(CCC#N)c2ccccc2Cl)CC1c1ccccc1 (stereo unspecified),4.1%,-10,-39.3,16.4,-10.1,-8.3

SMILES,growth inhibition [1],growth inhibition [2] [%],growth inhibition [3] [%],growth inhibition [4] [%],growth inhibition [5] [%],growth inhibition [6] [%]
[N-]=[N+]=Nc1ccc(S(=O)(=O)Oc2cc(OS(=O)(=O)c3ccc(N=[N+]=[N-])cc3)cc(OS(=O)(=O)c3ccc(N=[N+]=[N-])cc3)c2)cc1,4%,16.1,10.6,8,-5.9,14.1
COc1ccc(/C=C/c2cc(O)cc(OC3OC(CO)C(O)C(O)C3O)c2)cc1O (stereo unspecified),-2.4%,10.5,-5.5,7.55,8.7,10.8
Nc1nc(-c2ccc(F)cc2)cc(-c2cc(-c3ccc(F)cc3)nc(N)n2)n1,-17.1%,-2.75,-20.9,-2,-7.15,2.15
CS(=O)(=O)OCCN1C(=O)CNC1=O,4.6%,8.35,-9.45,-27.8,9.55,-2.7
Clc1nc(Cl)c2ncn(C3CCCCO3)c2n1 (stereo unspecified),26.4%,26.1,5.05,4.6,38.2,14.3
CCOC(=O)C(C=Nc1ccc(S(N)(=O)=O)cc1)C(=O)OCC,-8.15%,4.85,12.1,-22.4,-1.1,-24.9
C#CC(C)(C)CC,21.4%,-16.4,8.35,19.8,-8.1,17.4
CC(=O)OC12CC3CCC4C(CCC5(C)C(C(C)CCCC(C)C)CCC45)C3(C)CC1O2 (stereo unspecified),71% (active),48.4,69.8,-1.2,14.3,42.2
COC1=c2\cccc\c2=c2/cccc/c2=c2\cccc\c2=N\1,17.4%,13.1,11.4,12.2,13.4,17.5
O=C1/C(=C/c2ccc3c(c2)OCO3)CC/C1=C\c1ccc2c(c1)OCO2,-10.2%,5.35,-19.7,-55.6,-13.7,-26.9
O=C(Nc1nccs1)c1c(O)nc2sccn2c1=O,8.7%,-33,18.9,22.4,14.8,-12.6
Cc1nn(C(=O)c2ccccc2O)c2c1C(c1ccc(O)cc1)SC(N)=N2 (stereo unspecified),16.1%,1.95,29.4,1.65,43.6,6.65
CC1CCCNC1C (stereo unspecified),-21%,-24.1,-11.1,-29,-3.25,8.25
CCCCOCCOC(=O)c1ccccc1C(=O)OCCOCCCC,-5.75%,-42.4,-49.4,-49,-23.1,-25
O=C1Nc2c(cccc2-c2ccccc2)C(=O)C1(O)c1ccccc1 (stereo unspecified),-0.35%,-1.2,-0.6,-9.8,-2.6,-3.95
O=[N+]([O-])C1=C(c2ccccc2)SC(Br)=C(c2ccccc2)S1,-1.2%,9.7,3.2,-0.6,3.35,7.65
CC(=O)NC1CCC(Cc2ccccc2)CC1 (stereo unspecified),6.2%,-7.65,-11.3,-93.3,-22.3,-3.9
CC(=O)Nc1ccc(Br)cc1,0.85%,-5.6,-18.4,-34,-17.1,0.1
Cc1c2sc3ccccc3[nH]c2nc2[nH]c3ccccc3sc12,-24.9%,-10.7,-25.1,2.35,11,0.95
CN(C)C(=S)/N=c1\ssc(=S)n1Cc1ccccc1,-10.4%,-24.9,-4.55,16.4,-17.9,-86.5
